Results published in the supplement of paper PMC11732987, “Enantioselective OTUD7B fragment discovery through chemoproteomics screening and high-throughput optimisation” (Communications Chemistry, 2025).

Assays:
Experiment in all cases: log2 ratio of Biotin-Ahx-Ub-VS probe labelling (fragment/DMSO); higher = less target engagement (more negative = stronger competition), active = hit call of the paper (q ≤ 0.05, log2 ratio ≤ -1)
Conditions in all cases: compound concentration: 200 uM; treatment time: 3 h
[1] = molecular target: T1, ALG13 (UniProt Q9NP73)
T1 sequence (whole entry): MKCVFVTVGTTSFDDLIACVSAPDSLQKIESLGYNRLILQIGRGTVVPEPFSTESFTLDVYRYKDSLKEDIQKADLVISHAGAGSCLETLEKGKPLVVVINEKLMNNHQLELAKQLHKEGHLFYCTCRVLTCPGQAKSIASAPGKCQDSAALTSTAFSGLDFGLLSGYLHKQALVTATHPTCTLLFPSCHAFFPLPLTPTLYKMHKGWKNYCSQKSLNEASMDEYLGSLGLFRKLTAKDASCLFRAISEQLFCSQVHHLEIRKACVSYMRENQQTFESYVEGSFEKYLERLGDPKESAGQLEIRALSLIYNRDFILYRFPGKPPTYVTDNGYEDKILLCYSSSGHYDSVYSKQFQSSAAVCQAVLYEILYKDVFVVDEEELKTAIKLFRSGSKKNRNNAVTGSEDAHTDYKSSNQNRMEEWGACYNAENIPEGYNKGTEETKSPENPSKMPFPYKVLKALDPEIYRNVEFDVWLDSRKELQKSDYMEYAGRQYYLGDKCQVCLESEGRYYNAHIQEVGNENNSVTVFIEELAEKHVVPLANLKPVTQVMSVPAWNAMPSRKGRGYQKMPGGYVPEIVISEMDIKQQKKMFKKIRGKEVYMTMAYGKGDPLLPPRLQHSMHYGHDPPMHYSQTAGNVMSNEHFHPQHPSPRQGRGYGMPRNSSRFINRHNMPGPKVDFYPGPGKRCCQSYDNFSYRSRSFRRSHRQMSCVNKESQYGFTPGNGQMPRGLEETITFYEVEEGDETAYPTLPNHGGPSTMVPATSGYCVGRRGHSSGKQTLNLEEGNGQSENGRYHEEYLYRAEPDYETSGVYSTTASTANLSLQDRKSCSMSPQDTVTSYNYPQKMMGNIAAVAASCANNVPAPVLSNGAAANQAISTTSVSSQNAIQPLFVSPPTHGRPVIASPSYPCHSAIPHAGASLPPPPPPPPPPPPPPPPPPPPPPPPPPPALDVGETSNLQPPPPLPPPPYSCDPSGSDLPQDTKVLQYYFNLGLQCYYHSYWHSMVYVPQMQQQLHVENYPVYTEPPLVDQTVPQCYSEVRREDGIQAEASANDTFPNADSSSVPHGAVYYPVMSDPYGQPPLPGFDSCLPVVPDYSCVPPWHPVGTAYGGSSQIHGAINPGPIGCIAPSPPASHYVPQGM
Outline: (§1)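 HEK293T lysate, 495 µg per sample in Tris/CHAPS/IGEPAL buffer with protease inhibitors, was treated in triplicate with fragment at 200 µM or vehicle for 3 h and then with Biotin-Ahx-Ub-VS at 0.5 µM final for 1 h. Labelled DUBs were NeutrAvidin-enriched, digested with LysC and trypsin, and run by diaPASEF LC-MS/MS. Spectronaut label-free quantities were global-median-normalised, and values are average log2 fragment/vehicle ratios by unpaired t-test on proteins with ≥2 unique peptides.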

[2] = molecular target: ATXN3 (UniProt P54252)
Sequence of ATXN3 (P54252 whole entry): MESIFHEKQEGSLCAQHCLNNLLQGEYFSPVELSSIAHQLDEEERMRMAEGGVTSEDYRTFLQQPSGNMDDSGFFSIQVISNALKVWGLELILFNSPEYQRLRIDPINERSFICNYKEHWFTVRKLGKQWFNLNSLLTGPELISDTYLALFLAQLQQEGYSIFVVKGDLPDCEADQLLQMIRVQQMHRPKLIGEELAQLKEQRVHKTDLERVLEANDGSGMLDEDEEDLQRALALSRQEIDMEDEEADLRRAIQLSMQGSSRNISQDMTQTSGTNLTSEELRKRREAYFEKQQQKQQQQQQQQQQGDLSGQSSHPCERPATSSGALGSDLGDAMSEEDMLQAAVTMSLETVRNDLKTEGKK
Outline: as §1

[3] = molecular target: T2, BAP1 (UniProt Q92560)
T2 sequence (whole entry): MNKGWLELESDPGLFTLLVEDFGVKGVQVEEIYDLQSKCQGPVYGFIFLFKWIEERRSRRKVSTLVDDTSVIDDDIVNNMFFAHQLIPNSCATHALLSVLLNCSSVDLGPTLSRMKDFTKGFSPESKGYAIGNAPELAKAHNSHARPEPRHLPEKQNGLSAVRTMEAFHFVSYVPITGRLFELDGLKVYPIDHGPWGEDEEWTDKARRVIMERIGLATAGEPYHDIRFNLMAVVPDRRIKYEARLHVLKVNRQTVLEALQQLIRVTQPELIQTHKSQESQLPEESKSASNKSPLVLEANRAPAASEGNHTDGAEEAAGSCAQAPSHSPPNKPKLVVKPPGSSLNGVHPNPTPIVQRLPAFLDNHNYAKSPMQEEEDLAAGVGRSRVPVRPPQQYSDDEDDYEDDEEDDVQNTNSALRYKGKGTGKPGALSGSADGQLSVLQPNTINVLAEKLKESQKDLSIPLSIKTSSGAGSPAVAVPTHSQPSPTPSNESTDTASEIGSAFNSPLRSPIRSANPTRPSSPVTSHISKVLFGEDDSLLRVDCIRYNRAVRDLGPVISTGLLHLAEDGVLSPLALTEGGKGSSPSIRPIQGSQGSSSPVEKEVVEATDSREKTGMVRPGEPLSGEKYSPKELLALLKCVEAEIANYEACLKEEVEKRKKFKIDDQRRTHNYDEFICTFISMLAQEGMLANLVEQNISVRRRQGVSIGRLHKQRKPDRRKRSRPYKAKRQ
Outline: as §1

[4] = molecular target: EIF3F (UniProt O00303)
Sequence of EIF3F (O00303 whole entry): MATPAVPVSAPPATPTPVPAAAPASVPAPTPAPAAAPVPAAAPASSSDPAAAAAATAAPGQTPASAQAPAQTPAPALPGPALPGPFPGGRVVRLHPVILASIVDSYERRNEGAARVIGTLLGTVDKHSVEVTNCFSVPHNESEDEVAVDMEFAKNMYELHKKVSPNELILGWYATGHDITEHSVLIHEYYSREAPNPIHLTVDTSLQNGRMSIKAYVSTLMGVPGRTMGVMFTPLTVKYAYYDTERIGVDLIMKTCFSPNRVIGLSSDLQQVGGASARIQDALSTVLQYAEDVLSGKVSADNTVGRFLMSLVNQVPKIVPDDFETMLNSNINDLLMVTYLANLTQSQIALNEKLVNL
Outline: as §1

[5] = molecular target: EIF3H (UniProt O15372)
Sequence of EIF3H (O15372 whole entry): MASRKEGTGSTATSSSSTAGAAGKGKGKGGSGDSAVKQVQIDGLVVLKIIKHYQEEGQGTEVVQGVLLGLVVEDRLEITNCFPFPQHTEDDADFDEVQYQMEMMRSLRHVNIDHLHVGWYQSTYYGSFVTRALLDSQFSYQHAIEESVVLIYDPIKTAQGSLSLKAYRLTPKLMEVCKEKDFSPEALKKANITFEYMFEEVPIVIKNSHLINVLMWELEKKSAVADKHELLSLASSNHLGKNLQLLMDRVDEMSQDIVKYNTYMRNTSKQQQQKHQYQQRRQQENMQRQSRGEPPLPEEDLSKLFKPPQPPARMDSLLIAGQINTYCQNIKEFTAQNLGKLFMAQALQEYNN
Outline: as §1

[6] = molecular target: T3, FAM105A (UniProt Q9NUU6)
T3 sequence (whole entry): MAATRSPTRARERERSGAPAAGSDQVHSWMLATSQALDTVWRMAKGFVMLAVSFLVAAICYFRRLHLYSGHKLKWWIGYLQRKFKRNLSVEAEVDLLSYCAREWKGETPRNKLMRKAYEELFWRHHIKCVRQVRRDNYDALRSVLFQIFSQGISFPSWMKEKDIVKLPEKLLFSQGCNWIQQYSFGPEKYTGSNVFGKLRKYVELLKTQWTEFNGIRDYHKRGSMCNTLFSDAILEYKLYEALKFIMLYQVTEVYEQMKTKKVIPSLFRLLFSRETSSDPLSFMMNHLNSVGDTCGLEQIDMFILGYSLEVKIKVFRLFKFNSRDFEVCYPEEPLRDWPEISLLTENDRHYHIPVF
Outline: as §1

[7] = molecular target: OTUB1 (UniProt Q96FW1)
Sequence of OTUB1 (Q96FW1 whole entry): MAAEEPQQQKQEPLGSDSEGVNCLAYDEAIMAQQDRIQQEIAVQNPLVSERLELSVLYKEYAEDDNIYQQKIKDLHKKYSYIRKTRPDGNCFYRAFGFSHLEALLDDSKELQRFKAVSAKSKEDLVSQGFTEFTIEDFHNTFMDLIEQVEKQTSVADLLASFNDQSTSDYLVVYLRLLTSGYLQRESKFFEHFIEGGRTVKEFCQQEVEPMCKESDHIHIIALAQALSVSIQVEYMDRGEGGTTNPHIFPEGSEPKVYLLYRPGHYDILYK
Outline: as §1

[8] = molecular target: T4, OTUD4 (UniProt Q01804)
T4 sequence (whole entry): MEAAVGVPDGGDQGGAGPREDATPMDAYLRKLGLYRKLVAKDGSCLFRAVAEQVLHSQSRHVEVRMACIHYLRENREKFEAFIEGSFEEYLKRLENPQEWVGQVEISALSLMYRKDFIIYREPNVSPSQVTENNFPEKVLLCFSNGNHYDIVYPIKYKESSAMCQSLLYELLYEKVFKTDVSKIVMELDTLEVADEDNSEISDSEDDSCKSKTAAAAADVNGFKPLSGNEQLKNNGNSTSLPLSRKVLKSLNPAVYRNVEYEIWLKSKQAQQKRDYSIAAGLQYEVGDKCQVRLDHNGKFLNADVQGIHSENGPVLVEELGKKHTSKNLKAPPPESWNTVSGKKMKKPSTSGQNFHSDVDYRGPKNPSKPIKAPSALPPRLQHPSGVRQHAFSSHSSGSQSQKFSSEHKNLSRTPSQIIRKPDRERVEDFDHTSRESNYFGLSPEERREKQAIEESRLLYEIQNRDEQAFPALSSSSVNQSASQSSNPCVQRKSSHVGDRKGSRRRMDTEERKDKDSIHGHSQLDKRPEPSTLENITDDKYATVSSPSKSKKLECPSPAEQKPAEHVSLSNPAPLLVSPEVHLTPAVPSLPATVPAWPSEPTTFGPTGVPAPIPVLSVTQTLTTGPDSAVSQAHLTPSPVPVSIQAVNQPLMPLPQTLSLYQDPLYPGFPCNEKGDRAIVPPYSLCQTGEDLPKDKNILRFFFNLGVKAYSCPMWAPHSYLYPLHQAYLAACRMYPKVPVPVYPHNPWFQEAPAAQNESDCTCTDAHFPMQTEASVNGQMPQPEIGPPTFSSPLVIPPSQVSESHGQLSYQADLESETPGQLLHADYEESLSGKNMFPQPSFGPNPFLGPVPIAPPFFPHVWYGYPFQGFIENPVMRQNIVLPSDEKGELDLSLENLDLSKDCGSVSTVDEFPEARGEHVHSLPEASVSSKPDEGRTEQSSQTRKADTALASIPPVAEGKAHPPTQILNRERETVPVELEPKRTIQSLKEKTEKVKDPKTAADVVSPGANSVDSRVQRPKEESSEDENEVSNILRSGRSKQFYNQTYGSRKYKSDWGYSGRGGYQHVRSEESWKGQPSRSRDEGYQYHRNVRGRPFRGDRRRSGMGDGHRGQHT
Outline: as §1

[9] = molecular target: T5, OTUD5 (UniProt Q96G74)
T5 sequence (whole entry): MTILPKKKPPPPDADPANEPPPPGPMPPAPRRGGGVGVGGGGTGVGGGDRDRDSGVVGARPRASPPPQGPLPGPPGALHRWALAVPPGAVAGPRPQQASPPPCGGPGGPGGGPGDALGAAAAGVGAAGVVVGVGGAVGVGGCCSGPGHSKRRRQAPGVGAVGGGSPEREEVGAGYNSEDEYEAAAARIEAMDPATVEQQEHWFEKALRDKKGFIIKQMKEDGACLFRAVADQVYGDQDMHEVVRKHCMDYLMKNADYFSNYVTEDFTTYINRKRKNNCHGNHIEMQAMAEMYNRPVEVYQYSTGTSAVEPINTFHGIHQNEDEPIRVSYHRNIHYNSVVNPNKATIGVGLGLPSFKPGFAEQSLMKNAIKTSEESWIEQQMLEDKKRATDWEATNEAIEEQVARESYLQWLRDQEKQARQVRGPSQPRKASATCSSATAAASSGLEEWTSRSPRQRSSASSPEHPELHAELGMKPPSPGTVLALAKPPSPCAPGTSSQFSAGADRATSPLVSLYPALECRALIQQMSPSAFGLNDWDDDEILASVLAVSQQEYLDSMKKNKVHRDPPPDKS
Outline: as §1

Measured: log2 ratio of Biotin-Ahx-Ub-VS probe labelling

Cc1cc(NC(=O)CCl)n(-c2ccccc2)n1
inactive: [1] -0.0258 | [2] -0.205 | [4] -0.154 | [5] 0.0602 | [6] 0.513 | [7] -0.315 | [8] 0.184 | [9] -0.222
active: [3] -3.5

CNC(=O)Cn1cc(NC(=O)CCl)cn1
inactive: [1] -0.433 | [2] -0.517 | [4] -0.308 | [5] 0.0304 | [6] -0.125 | [7] -0.0242 | [8] -0.305 | [9] -0.468
active: [3] -1.67

Cc1cccnc1NC(=O)C1CCN(C(=O)CCl)CC1.Cl
inactive: [1] 0.0719 | [2] -0.281 | [3] -0.703 | [4] -0.244 | [5] 0.146 | [6] -0.0889 | [7] -0.251 | [8] -0.365 | [9] -0.447

CN(CCc1ncc(Br)cn1)C(=O)CCl.Cl
inactive: [1] -0.0179 | [2] -0.617 | [3] -0.611 | [4] -0.295 | [5] 0.145 | [6] 0.245 | [7] 0.000215 | [8] -0.616 | [9] -0.588

Cc1nc(CC2CCN(C(=O)CCl)CC2)no1
active: [2] -1.02
inactive: [1] -0.358 | [3] -1.08 | [4] -0.302 | [5] -0.111 | [6] -0.155 | [7] -0.686 | [8] -0.753 | [9] -0.888

O=C(CCl)Nc1cc(Cl)ccc1C(=O)O
inactive: [1] -0.0259 | [2] 0.182 | [3] -0.0627 | [4] -0.053 | [5] -0.119 | [6] -0.0511 | [7] 0.108 | [8] 0.038 | [9] -0.156

Cc1ccc(CN(C)C(=O)CCl)o1
inactive: [1] 0.042 | [2] -0.103 | [3] -0.4 | [4] -0.0182 | [5] -0.047 | [6] 0.277 | [7] 0.103 | [8] 0.05 | [9] -0.308

O=C(CCl)NCc1noc(C2CC2)n1
inactive: [1] 0.174 | [2] -0.198 | [4] -0.262 | [5] 0.143 | [6] 0.00371 | [7] -0.305 | [8] -0.405 | [9] -0.391
active: [3] -1.08

CN1C(=O)c2ccc(NC(=O)CCl)cc2C1=O
active: [3] -3.58
inactive: [1] 0.35 | [2] -0.464 | [4] -0.166 | [5] 0.319 | [6] -0.33 | [7] 0.0722 | [8] -0.313 | [9] -0.621

O=C(CCl)NCCc1cccc2ccccc12
inactive: [1] -0.35 | [2] 0.214 | [4] 0.273 | [5] 0.236 | [6] 0.159 | [7] 0.162 | [8] 0.0626 | [9] 0.0474
active: [3] -1.22

O=C(CCl)N1CCN(C(=O)N2CCCCC2)CC1
inactive: [4] -0.507 | [5] 0.266 | [6] -0.215 | [7] -0.524 | [8] -0.638
active: [1] -1.37 | [2] -1.81 | [3] -1.46 | [9] -1.13

Cc1n[nH]c(=O)c2c(NC(=O)CCl)oc(C)c12
inactive: [1] 0.211 | [2] 0.117 | [3] 0.169 | [4] 0.173 | [5] 0.156 | [6] -0.0353 | [7] 0.329 | [8] 0.0677 | [9] -0.187

N#Cc1ccccc1N1CCN(C(=O)CCl)CC1
active: [2] -1.16 | [3] -1.32
inactive: [1] -0.383 | [4] -0.123 | [5] -0.0881 | [6] 0.162 | [7] -0.449 | [8] -0.714 | [9] -0.872

CN1c2ccccc2C(NC(=O)CCl)CS1(=O)=O (stereo not given)
inactive: [1] -0.325 | [2] -0.142 | [4] -0.327 | [5] 0.0135 | [6] 0.147 | [7] -0.0194 | [9] -0.14
active: [3] -2.33 | [8] -1.65

COc1ccc(-c2csc(NC(=O)CCl)n2)cc1
active: [3] -2.94
inactive: [1] -0.0925 | [2] -0.907 | [4] -0.0557 | [5] 0.443 | [6] -0.207 | [7] -0.0658 | [8] -0.702 | [9] -0.997
